Coupling enz: qHTS Assay for Inhibitors of Fructose-1,6-bisphosphate Aldolase from Giardia Lamblia: Coupling assay counterscreen. coupling enzyme system counterscreen, AmpLite Red fluorescence. activity change, negative = inhibition, % at 58.2 µM, hits read low. 290,000 compounds, 0.67% hits; in the data active means activity change below about -30%
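First, compound is pin-transferred into glyceraldehyde-3-phosphate coupling-enzyme reagent at 57.5 uM final and held 10 min at RT. Next, substrate, coupling system and AmpLite Red are added. After 20 min RT, fluorescence (525/598 nm) is read.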
USP2a block: qHTS Assay for Inhibitors of Ubiquitin-specific Protease USP2a Using CHOP2 as the Reporter; Ubiquitin carboxyl-terminal hydrolase 2 (Homo sapiens), O75604; 330,000 compounds, 0.01% hits; AID 463254, 2010; USP2 core, Ub-CHOP2 coupled fluorogenic reporter, 485/531; Potency, µM (doses to about 38.3 µM), usual class: inhibitors
Target sequence (O75604 whole entry, looked up): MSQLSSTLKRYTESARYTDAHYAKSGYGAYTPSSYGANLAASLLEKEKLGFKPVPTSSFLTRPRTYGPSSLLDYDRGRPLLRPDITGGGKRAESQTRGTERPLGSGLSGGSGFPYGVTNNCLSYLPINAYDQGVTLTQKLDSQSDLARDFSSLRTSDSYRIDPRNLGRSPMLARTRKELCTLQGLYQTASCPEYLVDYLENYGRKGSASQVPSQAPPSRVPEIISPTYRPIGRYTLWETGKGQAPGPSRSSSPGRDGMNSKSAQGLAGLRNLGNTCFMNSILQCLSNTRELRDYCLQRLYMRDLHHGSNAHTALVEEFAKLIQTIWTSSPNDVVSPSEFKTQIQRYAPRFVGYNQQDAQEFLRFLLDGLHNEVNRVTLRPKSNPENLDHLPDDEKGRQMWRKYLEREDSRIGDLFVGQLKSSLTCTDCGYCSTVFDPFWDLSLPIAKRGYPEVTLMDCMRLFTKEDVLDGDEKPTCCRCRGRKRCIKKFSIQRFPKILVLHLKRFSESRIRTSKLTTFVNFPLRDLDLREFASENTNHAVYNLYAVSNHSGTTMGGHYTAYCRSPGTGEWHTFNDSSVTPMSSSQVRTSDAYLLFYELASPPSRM
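Deubiquitinase activity read as fluorescence (485/531 nm) after Ub-CHOP2 cleavage activates the enterokinase reporter on its substrate; USP2 core 10nM, Ub-CHOP2 and substrate 25nM each, 30min compound preincubation then 60min RT; data normalized to NEM, curves fitted.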
USP1 inh: Inhibitors of USP1/UAF1: Primary Screen; Potency, µM (top dose mostly 57.1 µM), actives largely listed as inhibitors; 390,000 compounds, 0.23% hits; recombinant USP1/UAF1, Ub-Rhodamine cleavage fluorescence; Ubiquitin carboxyl-terminal hydrolase 1 (Homo sapiens), O94782; further: nearly all actives have a fitted effect of over 60% in size
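1 nM enzyme complex + cpd, 15 min RT; start with Ub-Rho 150nM final; kinetic fluorescence ex 480/em 540, 6 reads q60 s. Buffer 50mM HEPES pH 7.8, 0.5mM EDTA, 0.1 mg/ml BSA, 1mM TCEP, 0.01% Tween-20.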
GALK inhibitor: qHTS Assay for Inhibitors of Human Galactokinase (GALK). 270,000 compounds, 0.007% hits. Purified GALK, Kinase-Glo residual ATP luminescence. P51570. Potency, µM (titrated, usually from 57.5 µM), usual class: inhibitors
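Human GALK (5 nM) with 35 uM ATP and 100 uM galactose in 20 mM HEPES pH 8.0, 5 mM MgCl2, 60 mM NaCl, 1 mM DTT, 0.01% BSA. After 1 h at room temperature, leftover ATP was read by Kinase-Glo Plus luminescence.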
PLK1 PBD inh: qHTS for Inhibitors of PLK1-PDB (polo-like kinase 1 - polo-box domain): Primary Screen | Plk1 PBD binding of FITC phosphopeptide, fluorescence polarization | Potency, µM, usual class: inhibitors | 360,000 compounds, 2.8% hits | Serine/threonine-protein kinase PLK1 (Homo sapiens), P53350; further: series mostly up to about 57 µM; nearly all actives have a fitted effect of over 65% in size
VDR inhibitor: Inhibitors of the vitamin D receptor (VDR): qHTS; VDR-SRC2-3 peptide fluorescence polarization, 2 h; Potency, µM, most hits filed as inhibitors; 400,000 compounds, 0.93% hits
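Compounds are added to VDR with labelled SRC2-3 coactivator peptide and held 2 h at room temperature. Inhibition of the VDR–peptide interaction is then read as a change in fluorescence polarization.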
VDR confirm: qHTS for Inhibitors of the vitamin D receptor (VDR): Hit Validation in Primary Screen; shares compounds with VDR inhibitor; Potency, µM, most hits filed as inhibitors; VDR-coactivator inhibition assay, qHTS confirmation; 840 compounds, 89% hits
VDR FP: qHTS for Inhibitors of the vitamin D receptor (VDR): Hit Validation using a Fluorescein Assay. 840 compounds, 48% hits. shares compounds with VDR inhibitor. VDR-coactivator binding, fluorescein fluorescence polarization. Potency, µM (series often up to 57.1 µM), actives largely listed as inhibitors. AID 602200, 2012
VDR bla reporter: qHTS for Inhibitors of the vitamin D receptor (VDR): Hit Validation using a Beta-Lactamase Assay; Potency, µM (series often up to 46.1 µM), actives largely listed as inhibitors; shares compounds with VDR inhibitor; 840 compounds, 23% hits; AID 602202, 2012; VDR beta-lactamase reporter cells, FRET ratio; cells co-treated with VDR agonist LG190178
VDR viability: qHTS for Inhibitors of the vitamin D receptor (VDR): Hit Validation using a Cytotoxicity Assay. shares compounds with VDR inhibitor. cytotoxicity counter-screen, cell viability, qHTS. Potency, µM (doses to about 48.3 µM), actives largely listed as cytotoxic. 840 compounds, 18% hits. AID 602204, 2012; further: nearly all actives have a fitted effect of over 75% in size
TbPYK inh: qHTS of Trypanosoma Brucei Inhibitors: Confirmatory Assay for Cherry-picked Compounds; shares compounds with PLK1 PBD inh; recombinant TbPYK, Kinase-Glo ATP luminescence; Potency, µM (series often up to 76.9 µM), actives largely listed as inhibitors; 890 compounds, 67% hits; AID 720569, 2013; further: nearly all actives have a fitted effect of over 70% in size
TbPYK orthogonal: qHTS of Trypanosoma Brucei Inhibitors: Orthogonal Assay for Cherry-picked Compounds; shares compounds with PLK1 PBD inh; recombinant TbPYK, ADP-Glo luminescence, 60 min; Potency, µM (series often up to 76.9 µM), most hits filed as inhibitors; 890 compounds, 62% hits; further: nearly all actives have a fitted effect of over 75% in size
Large screens that a line does not name were inactive (follow-up assays come after a bar, where shown). Sampled rows, rich in hits. Any-hit rate of the full collection: about 3.2%. Unless noted, the call rests on the fitted dose curve; in most records, active means well fitted curve in the direction sought with a large enough effect; inconclusive means small, poorly fitted or top-dose-only effect, or another doubt; inactive means no such curve, though single readings can be large; an effect the other way counts as inactive or inconclusive.

Cc1ccc(CSC2=NS(=O)(=O)c3ccccc32)cc1	VDR inhibitor 31.6µM (no result: Coupling enz, USP2a block, USP1 inh, GALK inhibitor, PLK1 PBD inh) | VDR confirm 14.1 | VDR FP 8.91µM | VDR bla reporter inactive | VDR viability inactive
CCc1c(C)sc(NC(=O)c2cc(-c3ccc(OC)c(OC)c3)on2)c1C#N	USP1 inh inconclusive
Cc1ccc(SC2=NS(=O)(=O)c3ccccc32)c(C)c1	VDR inhibitor 35.5µM (no result: Coupling enz, USP2a block, USP1 inh, GALK inhibitor, PLK1 PBD inh) | VDR confirm 7.08 | VDR FP 8.91µM | VDR bla reporter inconclusive | VDR viability 21.2µM
O=C(/C=C/c1ccc(OCc2ccccc2)c(OCc2ccccc2)c1)c1cccnc1	VDR inhibitor inconclusive | VDR confirm 7.1 | VDR FP 4µM | VDR bla reporter inactive | VDR viability inactive
COc1ccccc1CNC(=O)Cc1c(C)c2cc3c(C)coc3c(C)c2oc1=O	none (no result: Coupling enz, USP2a block, GALK inhibitor, PLK1 PBD inh)
O=C(CSc1ccc(-c2ccco2)nn1)c1ccccc1	PLK1 PBD inh inconclusive | TbPYK inh inconclusive | TbPYK orthogonal 32µM
CCc1ccc(S(=O)(=O)Nc2ccc(O)c3ccccc23)cc1	PLK1 PBD inh inconclusive, VDR inhibitor inconclusive | VDR confirm 2.99 | VDR FP 8.91µM | VDR bla reporter inconclusive | VDR viability inconclusive
COc1ccccc1N1C(=O)C=C(Sc2nc(C)cc(C)n2)C1=O	PLK1 PBD inh 2.99µM, VDR inhibitor inconclusive | VDR confirm 2.82 | VDR FP 3.16µM | VDR bla reporter 20.6µM | VDR viability inconclusive | TbPYK inh 2.51µM | TbPYK orthogonal 3.16µM
COc1ccc(C(=O)c2coc3c2C(=O)C(=O)c2ccccc2-3)cc1	Coupling enz -75, USP1 inh inconclusive, PLK1 PBD inh inconclusive, VDR inhibitor inconclusive | VDR confirm 6.3 | VDR FP 3.2µM | VDR bla reporter inconclusive | VDR viability inactive
O=C(NCCCN1CCCC1=O)c1csc2ccccc12	none
N#Cc1ccc(/C=C/C(=O)c2cccnc2)cc1	PLK1 PBD inh inconclusive, VDR inhibitor 11µM | VDR confirm 8.4 | VDR FP inconclusive | VDR bla reporter inconclusive | VDR viability inconclusive
O=[S@]1Oc2ccccc2-c2ccccc21	PLK1 PBD inh 2.12µM, VDR inhibitor 6.31µM (no result: Coupling enz, USP2a block, GALK inhibitor) | VDR confirm 4.74 | VDR FP inconclusive | VDR bla reporter inactive | VDR viability inactive
COc1cc(/C=C2/C(=O)c3cccc([N+](=O)[O-])c3C2=O)c(Br)cc1O	USP1 inh inconclusive, PLK1 PBD inh 1.5µM, VDR inhibitor 20µM | VDR confirm 7.52 | VDR FP 3.16µM | VDR bla reporter inconclusive | VDR viability inconclusive | TbPYK inh 25.1µM | TbPYK orthogonal inactive
O=C(O)c1ccnc(SCC(=O)c2ccccc2)c1	none (no result: GALK inhibitor)
CC(=O)NCC(=O)NNC1CC(=O)N(c2cccc(Cl)c2)C1=O (stereo unspecified)	none (no result: GALK inhibitor)
Cc1ccc(S(=O)(=O)NCC2CCC(C(=O)NCc3ccco3)CC2)cc1 (stereo unspecified)	none
O=C(Cc1cccs1)Nc1nnc(CCc2ccccc2)s1	none
CCOC(=O)c1nn(-c2ccccc2C)c(=O)c2c(N)scc12	Coupling enz -55, USP1 inh inconclusive, VDR inhibitor 35µM | VDR confirm inconclusive | VDR FP inconclusive | VDR bla reporter inactive | VDR viability inactive
COc1ccc(C(=O)/C=C/C(=O)N(CC(=O)NC2CCCCC2)CC2CCCO2)c(O)c1 (stereo unspecified)	PLK1 PBD inh 6.7µM, VDR inhibitor 8.91µM | VDR confirm 6.7 | VDR FP inconclusive | VDR bla reporter 13µM | VDR viability 14.6µM | TbPYK inh 7.08µM | TbPYK orthogonal 10µM
O=C(O)C(Cc1ccccc1)N1C(=O)C=CC1=O (stereo unspecified)	PLK1 PBD inh 6.7µM (no result: Coupling enz, USP2a block, GALK inhibitor, VDR inhibitor) | TbPYK inh 18µM | TbPYK orthogonal 32µM
Cc1ccc(-n2nnnc2C(Cl)(Cl)c2nnnn2-c2ccc(C)cc2)cc1	PLK1 PBD inh 1.06µM, VDR inhibitor 6.31µM | VDR confirm 3.36 | VDR FP inconclusive | VDR bla reporter inconclusive | VDR viability inconclusive | TbPYK inh 1.58µM | TbPYK orthogonal 2.24µM
COc1ccc(C(=O)N2CCc3ccccc32)cc1S(=O)(=O)N1CCOCC1	none (no result: Coupling enz, GALK inhibitor)
C[C@H]1CCC[C@]2(O[C@H](CCO)C[C@H](O)[C@H]2O)O1	none (no result: Coupling enz, USP2a block, GALK inhibitor)
CC(C)N(CCC(=O)c1ccc2ccccc2c1)Cc1ccccc1	PLK1 PBD inh 3.36µM, VDR inhibitor 5.01µM (no result: GALK inhibitor) | VDR confirm 15 | VDR FP 7.08µM | VDR bla reporter inconclusive | VDR viability inconclusive
Cc1cccc(C)c1NC(=O)COC(=O)Cc1ccsc1	none (no result: GALK inhibitor)
O=C(CSc1ncccc1C(=O)Oc1ccccc1Cl)Nc1ccc(C(F)(F)F)cc1Cl	none (no result: Coupling enz, USP2a block, GALK inhibitor, PLK1 PBD inh)

Source: PubChem BioAssay
